Screening data: PubChem, Paczesny and Yang Labs, IUPUI and University of Michigan
This excerpt belongs to a sample that is enriched for hits.
ST2 IL33 inh: blocks human ST2 binding to IL-33 | AID 1259354 | Q01638 | AlphaLISA ST2-Fc/biotin-IL-33 interaction, 1 h | 78,000 tested, 2.3% active | inhibition, % for hits at 17 µM; in the data active means inhibition above about 30%
Target sequence (Q01638 whole entry, looked up): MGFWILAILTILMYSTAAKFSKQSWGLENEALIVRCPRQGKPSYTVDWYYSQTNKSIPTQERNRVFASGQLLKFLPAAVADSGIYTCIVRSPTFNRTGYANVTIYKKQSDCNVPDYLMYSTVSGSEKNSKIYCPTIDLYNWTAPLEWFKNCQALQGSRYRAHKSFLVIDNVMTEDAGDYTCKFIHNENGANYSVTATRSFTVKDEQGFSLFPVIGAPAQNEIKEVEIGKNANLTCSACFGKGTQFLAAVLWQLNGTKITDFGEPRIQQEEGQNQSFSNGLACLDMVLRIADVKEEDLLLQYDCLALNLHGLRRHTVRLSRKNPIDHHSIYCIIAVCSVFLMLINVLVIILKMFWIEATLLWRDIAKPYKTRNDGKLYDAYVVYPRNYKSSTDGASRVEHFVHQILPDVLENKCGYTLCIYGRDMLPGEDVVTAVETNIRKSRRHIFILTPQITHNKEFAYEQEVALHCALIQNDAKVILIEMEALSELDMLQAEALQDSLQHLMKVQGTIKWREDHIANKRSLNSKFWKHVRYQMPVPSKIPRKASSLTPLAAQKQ
An asterisk follows results filed as active; i = inactive.

SMILES	ST2 IL33 inh
NC(N)=NS(=O)(=O)c1ccc(N=Cc2ccccc2F)cc1	i
OC1(c2cccc(C(F)(F)F)c2)CCN(Cc2ccncc2)CC1	i
C=CCOc1ccc(C=Nc2ccc(C(C)C)cc2)c(O)c1	41%*
COc1ccc(C2SCCN2S(=O)(=O)c2ccc(Br)cc2)cc1[N+](=O)[O-] (configuration not stated)	i
COc1ccc(Br)cc1C1C(C#N)=C(N)Oc2c1c(C)nn2-c1ccccc1 (configuration not stated)	i
CCCc1cnc(C)nc1N1CCC(F)(F)CC1	i
CCOC(=O)N1CCN(C(=O)Nc2ccc3nc(C)c(C)nc3c2)CC1	i
COc1cc(CC(=O)N2CC[C@H](CO)[C@H](O)C2)cc(OC)c1	i
CC(=O)N(C(C)=O)c1ccc(-c2ccco2)cc1	i
CCCCn1c(CCCNC(=O)CCC)nc2ccccc21	i
Cc1ccc(N2CCN(C(=O)c3ccc(CS(=O)(=O)c4ccc(C)cc4)o3)CC2C)cc1 (configuration not stated)	i
COc1ccc2nc(SCc3ccc(C)cc3)[nH]c2c1	i
CCOC(=O)c1c(-c2ccccc2)oc2ccc(OC)cc12	i
COc1cc(C2C(C(=O)Nc3ccccn3)=C(C)NC3=C2C(=O)CCC3)ccc1O (configuration not stated)	i
O=C(Nc1ccc(S(=O)(=O)N2CCOCC2)cc1)C(Sc1ccccc1)c1ccccc1 (configuration not stated)	i
Cc1cc(C)c(-c2cc(C(N)=O)ccn2)c(C)c1	i
O=[N+]([O-])CC(SCCO)c1ccc(O)cc1 (configuration not stated)	i
CC(=O)n1cc(C(C[N+](=O)[O-])SCCN)c2ccccc21 (configuration not stated)	30%*
Cc1cc(NC(=O)CS(=O)(=O)c2cn(Cc3ccccc3Cl)c3ccccc23)no1	i
CC(=O)NC1=NN(C(C)=O)C(C)(CS(=O)(=O)c2ccc(C)cc2)S1 (configuration not stated)	i
COc1ccc(Nc2cc(C)nc(Nc3ccc(NC(=O)c4ccc(F)cc4)cc3)n2)cc1	i
COc1ccccc1NS(=O)(=O)c1ccc(Cl)cc1	i
O=[N+]([O-])c1cccc(C=Nc2nnc(-c3ccccc3)s2)c1	i
COc1ccc(OC)c(CNC(=O)c2cc(-c3cccs3)nc3ccccc23)c1	i
COC(=O)c1c[nH]n2c(NC3CCCCC3)c(-c3cccs3)nc12	32%*
SMILES	ST2 IL33 inh
Cc1ccc(CCN2C(=O)CCC2(C)C(=O)NC2CCC(C)CC2)cc1 (configuration not stated)	i
Fc1ccc(C2=CSC3=NCCN23)cc1	i
COc1ccc(-c2nccn2CC(C)Oc2cccnc2)c(F)c1F (configuration not stated)	i
O=C(CSc1nc2ccccc2s1)c1ccccc1[N+](=O)[O-]	33%*
O=C(Nc1ccc(Cl)cc1)c1cnccn1	i
COc1cccc(C2=NN(C(=O)Cc3ccc([N+](=O)[O-])cc3)C(O)(C(F)(F)F)C2)c1 (configuration not stated)	i
C=CCN1C(=O)/C(=c2/sc3nc4ccccc4n3c2=O)c2ccccc21	31%*
Cc1ccc(NC(=O)c2ccc(C(=O)Nc3ccc(C)cc3)cc2)cc1	i
N#Cc1ccc(CNC(=O)[C@@H]2Cc3nc[nH]c3CN2Cc2ccc(F)cc2)cc1	i
NC(=O)c1ccnc(-c2ccc(F)cc2Cl)c1	i
O=C(CN1C(=O)/C(=C\c2ccc(C(F)(F)F)cc2)Sc2ccccc21)NCCN1CCCC1	39%*
CCCCNC(=O)C1CCCN(S(=O)(=O)c2cnc[nH]2)C1 (configuration not stated)	i
CCOCCOC(=O)C1=C(C)NC2=C(C(=O)C(C(=O)OC)C(C)C2)C1c1cccc(Cl)c1 (configuration not stated)	i
COc1ccc(C(=O)Nc2ccc(Nc3nc(C)cc(Nc4ccccc4)n3)cc2)cc1OC	i
COc1ccc(Nc2cc(C)nc(Nc3ccc(NC(=O)c4ccc(C(F)(F)F)cc4)cc3)n2)cc1	i
CCN(CC)CC(=O)Nc1c(C(=O)c2ccccc2)oc2ccccc12	43%*
Cc1cccc(CN2CCC(N3CCC(C(=O)NCCc4ccco4)CC3)CC2)n1	i
CCc1ccccc1NC(=O)CCCn1nc([N+](=O)[O-])c(Cl)c1C	i
COc1cccc(OC)c1OCC(O)CN1CCN(C)CC1 (configuration not stated)	i
COc1ccc(Cc2nc3cc(C)c(C)cc3[nH]c2=O)cc1Br	31%*
O=C1NCC(=O)N2CCN(C(=O)c3cc(-c4ccccc4)no3)CC12 (configuration not stated)	i
O=C(CC1Sc2ccc(C(F)(F)F)cc2NC1=O)Nc1ccccc1Cl (configuration not stated)	i
CCCN(Cc1ccncc1)C(=O)c1nc[nH]c1C	i
O=C(CNS(=O)(=O)c1ccc(Br)s1)NCc1cccnc1	i
N=c1c(C(N)=O)cc(Cl)c(C(=O)O)n1Cc1ccccc1	i
SMILES	ST2 IL33 inh
CCc1nnc(NC(=O)c2sc3nc4c(cc3c2N)CCCCC4)s1	i
O=C(c1sc2cc([N+](=O)[O-])ccc2c1Cl)N1CCOCC1	i
CCSc1nc(-c2ccccc2)ccc1C#N	i
CCCC1CCCCNC1=O (configuration not stated)	i
Cc1ccc2[nH]cc(-c3cncc(C(=O)O)c3)c2c1	i
COc1ccccc1/C=C/C1=NC(=C\c2ccc([N+](=O)[O-])cc2)/C(=O)O1	i
CN(CC1CCCO1)c1nc(-c2ccc([N+](=O)[O-])cc2)cs1 (configuration not stated)	54%*
O=C(Nc1ccc(Br)cc1)c1cc(-c2ccc(Cl)cc2)on1	i
COc1ccc(CCNc2oc(COc3ccc(OC)cc3)nc2C#N)cc1	36%*
COC(=O)C1=NNC(C(=O)c2ccccc2)C1c1ccc(C)cc1 (configuration not stated)	i
COc1ccc(C2C3=C(CC(C)(C)CC3=O)Nc3nc(SCc4ccccc4)nn32)cc1 (configuration not stated)	i
COC(=O)C1=C(NC(=O)c2ccc(Cc3ccccc3)cc2)CCS1	31%*
O=c1[nH]c2cccnc2n1-c1ccccc1	i
Cc1c(C(=O)N(C)CC2(C)CCN(C)C2)cnn1-c1ccccn1 (configuration not stated)	i
COc1ccccc1C1CC(c2ccccc2)=NN1C(=O)c1ccccc1 (configuration not stated)	i
CCSc1nc2c(cc1C#N)CCCC2	i
Cc1c(CCCN)c2ccccc2n1-c1ccccc1	34%*
O=C(Cn1c2ccccc2c(=O)c2ccccc21)Nc1ccccc1C(F)(F)F	39%*
O=C1CCC(C(=O)N2CCCCCCC2)CN1CCc1ccccc1 (configuration not stated)	i
C=CCN1C(=Nc2cccnc2)SCC1(O)c1ccc(C)cc1 (configuration not stated)	59%*
COCCN1C(=O)N(Cc2cccnc2)C(=O)C12CCN(Cc1nc(-c3ccccc3)cs1)CC2	i
Cc1ccc(Nc2cc(C)nc(Nc3ccc(NC(=O)CC(C)(C)C)cc3)n2)cc1	i
c1ccc(C2Oc3ccccc3C3CC(c4cccs4)=NN32)cc1 (configuration not stated)	34%*
O=C(CCCn1cnc2ccccc2c1=O)N1CCCCC1CCO (configuration not stated)	i
Cc1cccc(C)c1NC(=O)C(C)Sc1ccccc1 (configuration not stated)	i
